Screens deposited in PubChem BioAssay by several laboratories.
Mcl1 Bid PPI = Mcl-1/Bid binding inhibitors, primary screen, biochemical, TR-FRET, 1536-well; AID 1021, 2008; hit rate 0.97% among 220,000; inhibition, % at 21.7 µM; TR-FRET Mcl-1/Bid-Dy647 peptide binding; Induced myeloid leukemia cell differentiation protein Mcl-1 (Homo sapiens), Q07820;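 active means compounds that cut the binding signal by more than half at the single screening dose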;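 further: His-tagged Mcl-1 with europium anti-His antibody binding Bid BH3 peptide; 0% = Mcl-1 plus peptide wells and 100% = peptide-only wells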
Target sequence (Q07820 whole entry, looked up): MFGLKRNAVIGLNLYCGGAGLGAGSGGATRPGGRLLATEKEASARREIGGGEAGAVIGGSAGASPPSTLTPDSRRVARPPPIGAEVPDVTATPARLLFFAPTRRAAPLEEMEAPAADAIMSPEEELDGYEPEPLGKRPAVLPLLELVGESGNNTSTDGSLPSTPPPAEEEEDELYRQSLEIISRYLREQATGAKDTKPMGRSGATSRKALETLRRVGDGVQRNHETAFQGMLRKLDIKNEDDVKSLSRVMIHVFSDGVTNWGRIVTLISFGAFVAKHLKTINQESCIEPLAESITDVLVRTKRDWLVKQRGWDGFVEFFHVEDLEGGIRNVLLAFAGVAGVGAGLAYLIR
NCF1 inh = p47phox/p22phox peptide binding inhibitors, primary screen, biochemical, uHTS, NADPH oxidase regulatory subunit; Neutrophil cytosol factor 1 (Homo sapiens), P14598; inhibition, % at 24.7 µM; fluorescence polarization, 2 h; hit rate 0.53% among 220,000;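 active means inhibition above about 30%, limit read from the data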;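 further: 0% = p47phox with labelled peptide and 100% = labelled peptide alone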
Calpain2 inh = inhibitors of pig calpain II, primary screen, biochemical, fluorogenic peptide substrate, 1536-well; hit rate 0.37% among 220,000; inhibition, % at 16 µM; purified calpain II, 30 min;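 active means inhibition above about 50%, limit read from the data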
Mcl1-Noxa inh = Mcl-1/Noxa binding inhibitors, primary screen, biochemical, TR-FRET, 1536-well; TR-FRET Mcl-1/Noxa peptide binding, 2 h; hit rate 1.5% among 220,000; Induced myeloid leukemia cell differentiation protein Mcl-1 (Homo sapiens), Q07820; inhibition, % at 21.7 µM;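 active means compounds that cut the protein-peptide binding signal by more than 50% relative to plate controls in a single-dose test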;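 further: His-tagged Mcl-1 with rhodamine Noxa BH3 peptide and terbium anti-His antibody; 0% = Mcl-1 plus Noxa peptide wells and 100% = peptide-only wells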
14-3-3 Bad PPI = inhibitors of 14-3-3 zeta/Bad binding, primary screen, biochemical, TR-FRET, bovine 14-3-3 zeta | TR-FRET 14-3-3zeta/Dy647-pBad peptide displacement, 1 h | AID 781, 2007 | 14-3-3 protein zeta/delta (Bos taurus), P63103 | hit rate 0.71% among 220,000 | inhibition, % at 21.7 µM;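 active means inhibition above about 70%, limit read from the data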;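 further: 0% = full 14-3-3 plus peptide FRET controls and 100% = background without 14-3-3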
Bim-Mcl-1 = inhibitors of Bim peptide binding to Mcl-1, primary screen, biochemical, bead-based flow cytometry, multiplex | Induced myeloid leukemia cell differentiation protein Mcl-1 (Homo sapiens), Q07820 | Bim peptide-Mcl-1 binding | inhibition, % at 10 µM | hit rate 0.1% among 190,000; in the data active means inhibition above about 40%;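 further: 0% = no compound tracer wells and 100% = peptide blocker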
* marks the source's active call; other numbers are inactive results; / = no result shown; + = active, no number. Only some compounds are listed: those with a hit (about 3.4% of all), similar ones and a draw of the others.

SMILES	Mcl1 Bid PPI	NCF1 inh	Calpain2 inh	Mcl1-Noxa inh	14-3-3 Bad PPI	Bim-Mcl-1
COc1ccc(/C=N/OC(=O)Nc2ccccc2OC)cc1	4	-2	30	4	10	0
Cc1cc(C(=O)c2cnc(/N=C/N(C)C)s2)c(F)cc1Cl	-7	-3	6	3	5	0
CC1CCN(S(=O)(=O)c2ccc(NC(=O)CSc3nnnn3C)cc2)CC1	-12	-1	59*	16	10	0
O=C(NCC1CCCO1)c1ccc2c(=O)n(-c3ccc(F)cc3)c(=S)[nH]c2c1 (stereo unspecified)	-49	-1	7	-12	-3	48*
O=C(O)C1CSC(c2ccccc2Cl)N1C(=O)c1ccc(Cl)cc1 (stereo unspecified)	12	87*	-17	0	-3	-1
COc1ccc(/C=C/C(=O)NC(=S)Nc2cc([N+](=O)[O-])ccc2O)cc1OC	13	-56	-38	93*	49	0
COc1ccc(-c2nn3cnnc3s2)cc1OC	53*	8	-40	-6	-10	1
CSc1nc(C)cc(C)c1C#N	/	/	/	/	/	0
CCn1cc(Br)c(C(=O)N2CCN(c3ccccc3)CC2)n1	0	-2	-28	16	72*	3
O=C(CSc1n[nH]c(=O)[nH]c1=O)Nc1cccc(S(=O)(=O)N2CCOCC2)c1	-40	1	2	-1	-11	1
O=[N+]([O-])c1cc(/C=N\O)ccc1Oc1ccc(F)cc1	-37	-6	13	0	85*	0
COc1ccc(C(=O)n2nc(C)c(Br)c2C)cc1	16	-2	26	85*	13	-4
CCNC(=O)COC(=O)c1csc2c1CCCC2	-37	5	21	14	-3	-25
Cc1ccc(CNC(=O)c2ccc3c(=O)n(CC4CCCO4)c(=S)[nH]c3c2)cc1 (stereo unspecified)	-80	2	81*	0	-13	-1
CN(C)c1ccc(-c2nnn(CC(=O)NCc3ccc4c(c3)OCO4)n2)cc1	-25	-5	19	5	10	0
O=C(CCNc1ccc(Cl)cc1)c1cccs1	-83	-8	5	10	2	-4
Cc1ccc(/C=N/n2c(-c3cccnc3)n[nH]c2=S)o1	-50	-5	-19	-9	-5	/
CC(CCc1ccccc1)NC(=O)CNC(=S)N(Cc1cccs1)C1CCCC1 (stereo unspecified)	-47	-2	19	-17	-14	6
CC(C)n1c(O)c(/C=C2\C=NN=C2c2ccccc2)sc1=S	-10	-3	-3	66*	-5	/
Cc1cc(/C(N)=N/OC(=O)Nc2ccc(Cl)cc2)no1	-8	0	8	-2	-4	/
NC(N)=Nc1nc(-c2ccccc2)c2cc(F)ccc2n1	-5	-40	-168	14	4	0
Cc1cc2ncn(/N=C/c3ccc([N+](=O)[O-])s3)c2cc1C	26	-10	-6	87*	4	-1
O=C(COC(=O)c1ccc([N+](=O)[O-])s1)Nc1ncc(C(F)(F)F)cc1Cl	-8	-18	-32	25	9	-3
Fc1ccccc1N1CCN(CC2CC3C=CC2C3)CC1 (stereo unspecified)	-37	-1	-9	14	19	0
O=C(O)/C=C/C(=O)Nc1ccc(Cc2ccc(NC(=O)/C=C/C(=O)O)cc2)cc1	1	-11	-25	-17	-1	/
COc1ccc(/C=C2\CCn3c2nc2cc(C(=O)O)ccc2c3=O)cc1OC	7	7	0	39	4	/
CC1CCCCC1NCC(=O)NCc1ccc(F)cc1 (stereo unspecified)	58*	4	23	25	57	0
Cc1nc2cc3ccccc3cc2c(=O)[nH]1	-3	-6	-234	12	-3	0
Cc1ccc(/C(CSc2nccn2-c2ncc(C(F)(F)F)cc2Cl)=N\O)cc1	-17	+	10	11	-4	-7
